We go through 14 compounds from PubChem BioAssay (NCI).

Some test systems named below: DU-145 prostate; K-562 leukemia; MALME-3M melanoma; MDA-MB-231 breast; RXF 393 renal; SF-268 CNS; SF-295 CNS; SF-539 CNS; UACC-257 melanoma; M14 melanoma.
What all share (test): NCI-60 one-dose screen, 48 h (100 = growth as untreated, 0 = no growth, -100 = all killed)
What all share (conditions): 10 µM unless noted

The structures appear in SMILES notation. The panel holds about 83,000 compounds, 20% with a hit somewhere; the sample as a whole holds those more often.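 Cell lines were cultured in 96-well plates, exposed to a single compound concentration, and assessed for percent growth 48 hours later.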 Unmarked numbers belong to inactive results. The source made the active and inactive calls. Rule for the calls: active = growth percent below 10; inactive = the rest.

With `COc1cc(OC)c(S(N)(=O)=O)cc1C(=O)/C=C/c1ccc(Cl)cc1`, the growth with DU-145 prostate was 5.02% (active); with K-562 leukemia, 7.15% (active); in the assay on MALME-3M melanoma it was 61.4%; in the assay on MDA-MB-231 breast, 11.5%; in the assay with RXF 393 renal it was -40.4% (active); in the assay with SF-268 CNS, 6.79% (active). For the same compound, the growth in the assay with SF-295 CNS was 1.14% (active); in the assay on SF-539 CNS, 0.148% (active); with UACC-257 melanoma, 73.6%; in the assay with M14 melanoma it was 19.9%.
For the compound `CC(O)c1cc2ccccc2c(=O)o1` (stereo not given), the growth is 110% in the assay with DU-145 prostate; 101% in the assay on K-562 leukemia; 98.2% in the assay on MALME-3M melanoma; 103% in the assay with MDA-MB-231 breast; 129% with RXF 393 renal; 98.3% in the assay on SF-268 CNS. Also, the growth is 97.7% in the assay on SF-295 CNS, 95.2% in the assay with SF-539 CNS, 96.7% in the assay with UACC-257 melanoma and 107% with M14 melanoma.
Turning to `CCOc1cccc(-c2nc3sccn3c2-c2ccnc(S(C)(=O)=O)n2)c1`, the growth in the assay on DU-145 prostate was 0.125% (active); in the assay with K-562 leukemia, 55.4%; in the assay with MALME-3M melanoma, 98.8%; in the assay on MDA-MB-231 breast, 101%; with RXF 393 renal, 98.3%; with SF-268 CNS it was 99.7%. The growth is 104% with SF-295 CNS, 94.4% with SF-539 CNS, 91.1% with UACC-257 melanoma and 94.4% in the assay with M14 melanoma.
Take `CC(=O)O[C@@H]1C(=O)N(c2cnccn2)[C@H]1c1ccccc1[N+](=O)[O-]`: the growth in the assay with DU-145 prostate is 2.33% (active); with K-562 leukemia, 9.97% (active); with MALME-3M melanoma, 51.8%; in the assay on MDA-MB-231 breast, 22.4%; in the assay with RXF 393 renal, 62.9%; in the assay with SF-268 CNS, 19.4%. Further, the growth is 23.9% in the assay on SF-295 CNS, -32.5% (active) with SF-539 CNS, 44.7% in the assay with UACC-257 melanoma and -2.82% (active) in the assay on M14 melanoma.
For the compound `N/C(=N\C(N)=N\c1nc2ccccc2s1)c1ccncc1Cl`, the growth in the assay with DU-145 prostate was 45.7%; with K-562 leukemia, 17.1%; with MALME-3M melanoma, 45.7%; in the assay on MDA-MB-231 breast, 45%; in the assay on RXF 393 renal, 8.87% (active); in the assay on SF-268 CNS it was 52.6%. For the same compound, the growth is -22.2% (active) in the assay with SF-295 CNS, 7.8% (active) in the assay with SF-539 CNS, 79.7% with UACC-257 melanoma and 32.4% with M14 melanoma.
For the compound `O=S(=O)(Nc1ccc2c(c1)OCO2)c1ccc(-c2cnc(C3CC3)o2)cc1`, the growth in the assay on DU-145 prostate was 44.6%; in the assay on K-562 leukemia it was 12.3%; in the assay on MALME-3M melanoma, 46.2%; in the assay on MDA-MB-231 breast it was 46.2%; in the assay on RXF 393 renal, 34.9%; with SF-268 CNS, 53.6%. Moreover, the growth in the assay with SF-295 CNS was 9.2% (active); in the assay with SF-539 CNS, 33%; in the assay with UACC-257 melanoma it was 55%; in the assay on M14 melanoma, 22.8%.
Turning to `CC1(C)CC[C@]2(C(=O)N3CCOCC3)CC[C@]3(C)C(=CC[C@@H]4[C@@]5(C)C/C(=C/c6ccco6)C(=O)C(C)(C)[C@@H]5CC[C@]43C)[C@@H]2C1`, the growth is 73.2% in the assay on DU-145 prostate; 64.2% in the assay on K-562 leukemia; 97.4% in the assay on MALME-3M melanoma; 85.5% in the assay on MDA-MB-231 breast; -3.24% (active) with RXF 393 renal; 63.1% in the assay on SF-268 CNS. Moreover, the growth in the assay with SF-295 CNS is 95.3%; in the assay with SF-539 CNS, 86.5%; in the assay on UACC-257 melanoma, 94.5%; in the assay with M14 melanoma, 101%.
For `CC[C@@H](CO)Nc1ccc2ncc(C#Cc3cncc(C(=O)Nc4ccc(CN5CCN(C)CC5)c(C(F)(F)F)c4)c3)n2n1`, the growth in the assay with DU-145 prostate is -82.4% (active); with K-562 leukemia, 0.898% (active); in the assay on MALME-3M melanoma, -82.2% (active); in the assay with MDA-MB-231 breast, -58.3% (active); in the assay with RXF 393 renal, -96.2% (active); in the assay on SF-268 CNS it was -60.4% (active). The growth with SF-295 CNS is -84.7% (active); in the assay on SF-539 CNS, -82.1% (active); in the assay on UACC-257 melanoma, -84.8% (active); with M14 melanoma, -92% (active).
Take `COc1ccc2[nH]cc(/C=N/Nc3nc4ccccc4s3)c2c1`: the growth in the assay on DU-145 prostate was 60.3%; with K-562 leukemia, 24.3%; with MALME-3M melanoma it was 98.4%; in the assay on MDA-MB-231 breast, 67.2%; with RXF 393 renal, 60.8%; in the assay on SF-268 CNS, 55.9%. Moreover, the growth in the assay with SF-295 CNS was 58.5%; in the assay with SF-539 CNS it was 70.5%; with UACC-257 melanoma, 81.9%; with M14 melanoma, 52%.
In the case of `O=C(CSc1nnc(-c2ccc(Cl)cc2)n1-c1ccccc1)Nc1cccc(Cl)c1`, the growth in the assay with DU-145 prostate was 64.6%; with K-562 leukemia it was 61.9%; in the assay on MALME-3M melanoma it was 75.9%; with MDA-MB-231 breast, 36.3%; with RXF 393 renal, 70.8%; in the assay on SF-268 CNS, 76.1%. Moreover, the growth with SF-295 CNS is 27.2%; with SF-539 CNS it was 50.9%; in the assay on UACC-257 melanoma, 90.4%; with M14 melanoma it was 72.8%.
As to `COc1cccc2cc(-c3cc4ccccc4[nH]3)/c(=N\NC(=O)c3ccc(Cl)cc3)oc12`, the growth is 48.3% in the assay on DU-145 prostate; 22.1% in the assay with K-562 leukemia; 61.7% in the assay on MALME-3M melanoma; 41.3% with MDA-MB-231 breast; 45.9% with RXF 393 renal; 32.9% with SF-268 CNS. Moreover, the growth was 43.2% in the assay with SF-295 CNS, 33.1% in the assay with SF-539 CNS, 17.4% in the assay with UACC-257 melanoma and 31.9% with M14 melanoma.
Turning to `CC(C)(C)CC(C)(C)n1nnnc1C(Nc1nccs1)c1cc2cccc3ccc4cccc1c4c32` (stereo not given), the growth in the assay with DU-145 prostate was 107%; in the assay on K-562 leukemia, 111%; in the assay with MALME-3M melanoma, 94%; in the assay with MDA-MB-231 breast, 97.2%; in the assay with RXF 393 renal it was 119%; in the assay with SF-268 CNS, 94.8%. The growth with SF-295 CNS is 94.9%; in the assay on SF-539 CNS, 92.7%; with UACC-257 melanoma, 104%; with M14 melanoma it was 111%.
`COc1ccc(-c2nn(-c3ccc(S(C)(=O)=O)cc3)cc2/C=N/O)cc1`: the growth in the assay with DU-145 prostate was 107%; in the assay on K-562 leukemia, 107%; in the assay with MALME-3M melanoma, 103%; in the assay on MDA-MB-231 breast, 96.7%; with RXF 393 renal, 103%; in the assay on SF-268 CNS it was 108%. Moreover, the growth in the assay on SF-295 CNS was 106%; in the assay on SF-539 CNS, 92.1%; with UACC-257 melanoma it was 104%; with M14 melanoma, 109%.
As to `COc1ccc(/C=N/NC2=NC3C(S2)N(C)C(=O)N3C)cc1` (stereo not given), the growth with DU-145 prostate was 25.2%; with K-562 leukemia, 9.56% (active); in the assay with MALME-3M melanoma, 39%; in the assay on MDA-MB-231 breast it was 44.9%; in the assay with RXF 393 renal, -19.3% (active); in the assay with SF-268 CNS, 47.6%. The growth with SF-295 CNS was 10.6%; in the assay with SF-539 CNS, 2.22% (active); in the assay with UACC-257 melanoma it was 79.8%; with M14 melanoma, 32.5%.
